Only some compounds are listed: those with a hit (about 10% of all), similar ones and a draw of the others.
G9a block = blocks human histone lysine methyltransferase G9a. Q96KQ7. G9a H3K9 monomethylation, AlphaScreen, 2 h. Potency, µM (top dose mostly 102 µM), most hits filed as inhibitors. 350,000 compounds, 8.8% hits; also: nearly all actives have a fitted effect of over 75% in size
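Step 1: enzyme (final 20 nM) with compound, 15 min RT. Step 2: substrate peptide 500 nM and SAM 20 uM, 2 h RT. Step 3: anti-H3K9me1 antibody and AlphaScreen beads, 10 min, then plate read.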
Six1-Eya2 blk = blocks human Six1 binding to Eya2; AID 651725; AlphaScreen GST-Six1/His-Eya2 binding, biochemical; active compounds read low; Q15475+O00167; 360,000 compounds, 0.56% hits; activity change, % (no concentration beside the values); in the data active = activity change below about -65%; inconclusive = mostly about -30% to -63%
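AlphaScreen luminescence read after one hour at 37 °C in darkness. Pin-transferred compounds met GST-Six1 and His-Eya2 protein (5X stock 250 nM/500 nM) plus glutathione donor and Ni-chelate acceptor beads (5X, 50 ug/mL).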
JMJD2A Tudor = inhibitors of human JMJD2A Tudor domain. O75164. AlphaScreen JMJD2A-Tudor / H3K4me3 peptide binding. Potency, µM (doses to about 114 µM), usual class: inhibitors. 390,000 compounds, 4.4% hits; also: nearly all actives have a fitted effect of over 50% in size
BAZ2B block = blocks human BAZ2B. Potency, µM (titrated, usually from 114 µM), usual class: inhibitors. 360,000 compounds, 4.4% hits. AlphaScreen BAZ2B-H3K14Ac peptide displacement. AID 504333; also: nearly all actives have a fitted effect of over 60% in size
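AlphaScreen displacement of biotin-H3(5-23)K14Ac peptide (50 nM final) from BAZ2B (50 nM final) in PBS pH 7.4, 0.01% Tween-20; complex preformed 30 min RT, then compounds (top 110 uM) 30 min RT, beads 20 min dark.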
CtBP-E1A inh = inhibitors of CtBP/E1A interaction. activity change, % (no concentration beside the values). AID 651724. AlphaScreen GST-E1A/His-CtBP binding, 1536-well; active compounds read low. 340,000 compounds, 0.49% hits; in the data active = activity change below about -65%; inconclusive = mostly about -30% to -63%
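GST-E1A and His-tagged CtBP (125 nM each as 5X stock) were preincubated with pin-transferred compound for 2 h at 37 °C in the dark, then glutathione donor and nickel acceptor beads were added for 1 h before AlphaScreen reading.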
HP1b binding inh = inhibitors of HP1-beta chromodomain binding to methylated histone tails. AlphaScreen HP1-beta / biotin-H3K9me3 peptide binding. 390,000 compounds, 0.56% hits. Potency, µM (top dose mostly 114 µM), usual class: inhibitors. P83916; also: nearly all actives have a fitted effect of over 70% in size
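AlphaScreen: HP1-beta (50 nM) preformed 30 min with biotin-H3(1-18)K9me3 peptide (50 nM) in PBS pH 7.4, 0.01% Tween-20. Compound added for 30 min at RT, then streptavidin donor/nickel chelate acceptor beads (10 ug/mL) for 30 min.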
Numbers stand for hits; - = inactive; ? = inconclusive; . = no result given; [ ] = remark or other dose. Unless noted, calls follow the shape of the dose curve; as a rule, active = well fitted inhibition curve with a large enough effect; inconclusive = small, poorly fitted or top-dose-only effect; inactive = no such curve, though single readings can be large or run the other way.

SMILES	G9a block	Six1-Eya2 blk	JMJD2A Tudor	BAZ2B block	CtBP-E1A inh	HP1b binding inh
CCc1cccc(OCCOCCN2CCCC2)c1	10µM	-	10µM	79µM	-	?
CC(C)c1nc2ccc(C(=O)NCc3ccc(N(C)C)cc3)cc2o1	15.8µM	.	?	?	.	-
N#C/C(=C/c1ccc(N2CCOCC2)o1)c1nc2ccccc2[nH]1	8.9µM	?	?	?	-	-
COCC1CCCN(C(=O)c2cc(COc3ccc4ncccc4c3)on2)C1 (stereo unspecified)	.	-	-	-	-	-
O=C(O)c1cccc(N/N=C/c2cccc3ccccc23)c1	35µM	-	-	-	-	-
COc1cc(OC)c(NC(=O)c2cc(CN3CCOCC3)on2)cc1Cl	-	.	-	-	.	?
O=C(N/N=C/c1cc(Cl)ccc1O)c1ccc(Br)cc1	-	?	25µM	?	?	-
Nc1cccc(S(=O)(=O)N2CCOCC2)c1	.	.	-	.	.	-
CCOC(=O)c1c(NC(=O)CSc2nnc(-c3ccco3)o2)sc(C)c1C	-	-	-	-	-	-
O=C(CSc1nccn1-c1ccc(Cl)cc1)N1CCCc2ccccc21	50µM	-	?	35µM	-	?
CCOC(=O)N/N=C\C=C\c1ccco1	?	-	-	-	-	-
Cc1cc2nn(-c3cccc4ccccc34)nc2cc1N	3.55µM	-	-	?	-	-
O=c1c(S(=O)(=O)c2ccccc2)cn(Cc2ccccc2)c2cc(N3CCOCC3)c(F)cc12	-	.	-	-	.	-
CC1(C)CC(=O)N(CC(=O)NCc2ccccc2)c2ccccc2S1(=O)=O	-	-	-	-	-	-
CCOc1cc(CNCCSc2nnnn2-c2ccccc2)ccc1OC	-	.	-	-	.	-
COc1ccc(NC(=O)C2=C(C)Nc3nc(SCc4ccc(C)cc4C)nn3C2c2cccc(OC)c2OC)cc1 (stereo unspecified)	-	.	-	-	.	-
CCOc1ccc(C(=O)N/N=C/c2ccccc2[N+](=O)[O-])cc1	-	-	-	-	-	-
O=C(O)C1=C2C(=O)Nc3cccc(c32)C2(C1)C(=O)Nc1ccccc12 (stereo unspecified)	.	-	.	.	-	.
NC(=O)C1CCN(c2ncccc2[N+](=O)[O-])CC1	-	-	-	-	-	-
COCCN1C(=O)c2oc3ccccc3c(=O)c2C1c1ccc(OC)c(OC)c1 (stereo unspecified)	-	-	56.2µM	-	-	?
COc1ccc(CCNC(=O)Cc2c(C)c3c(cc(C)c4c(C)coc43)oc2=O)cc1OC	-	.	-	-	.	-
O=C(N/N=C/c1ccccn1)c1ccc(NC(=O)c2ccc(F)cc2)cc1	50µM	?	-	-	?	-
OC(COCc1ccccc1)COCc1ccccc1	.	-	-	.	-	-
CC1(C)C2CCC(C2)C1(C)NC(=O)CN1CCOCC1 (stereo unspecified)	10µM	-	32µM	50µM	-	?
Cc1c(C(=O)N(Cc2nnc(-c3ccccc3Cl)o2)C2CC2)oc2ccccc12	-[12.7 µM]	-	-	-	.	-
SMILES	G9a block	Six1-Eya2 blk	JMJD2A Tudor	BAZ2B block	CtBP-E1A inh	HP1b binding inh
O=C1N(Cc2cccc(Cl)c2)C[C@@H]2C[C@@H](c3cccn3-c3cccnc3)N3CCC[C@@]123	50µM	-	?	?	-	-
COc1cccc(/C=N\NC(=O)Cn2nnc3ccccc32)c1O	-	-93	-	-	-93	-
CC(=O)c1cccc(S(=O)(=O)Nc2cccnc2)c1	45µM	-	-	-	-	-
Cc1ccc(S(=O)(=O)N2CCCCC2)cc1NC(=O)CSCC(=O)O	50µM	-	-	-	-	-
Cc1cc(C(=O)NCc2cccnc2)no1	-	-	-	-	-	-
CCOC(=O)/C=C1\CC(C(=O)OCC)Oc2ccccc21 (stereo unspecified)	-	-	-	.	-	-
N#Cc1c(N)oc(-c2cccs2)c1-c1cccs1	13µM	-	?	-	-	-
Cc1c(NC(=O)c2c(NC(=O)CNC3CC3)sc3c2CCCC3)c(=O)n(-c2ccccc2)n1C	?	-	56.2µM	?	-	-
O=C(Nc1ccc(-c2nnn(CC(=O)N3CCN(C(=O)c4ccco4)CC3)n2)cc1)c1ccccc1F	56µM	.	.	-	.	.
Cc1ccc(N2C(=O)C(CC(=O)Nc3cccc(F)c3)N(C3CC3)C2=O)cc1 (stereo unspecified)	44.7µM	-	-	-	-	-
Cc1cc2c(s1)c1cnn(Cc3cc(F)c(F)c(F)c3F)c(=O)c1n2C	.	.	-	.	.	.
CCSc1ccccc1C(=O)Nc1cc(OC)c(OC)c(OC)c1	3.5µM	-	-	-	-	-
CC(C)C[C@@H]1Cc2[nH]c(=S)[nH]c(=O)c2[C@H](C)O1	.	-	.	.	-	.
Cn1c(CNC(=O)c2ccco2)nnc1SCCOc1ccccc1	-	-	-	-	-	-

Bioassay records from PubChem BioAssay.
